Screens: PubChem, National Center for Advancing Translational Sciences (NCATS)
gsp ag: activates gsp, the McCune-Albright syndrome mutation; 0.13% of 340,000 active; Potency, µM (series often up to 76.9 µM), inactives show at the highest dose activation (cAMP increase), actives largely listed as activators; gsp mutant cells, cAMP HTRF, 30 min; active = well fitted activation curve with a large enough effect; inconclusive = small, poorly fitted or top-dose-only effect, or another doubt; inactive = no such curve, though single readings can be large or run the other way; cell line not stated here;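 note: phosphodiesterase inhibitor Ro 20-1724 added with compounds to block cAMP breakdown; potency is the fitted concentration of half-maximal effect; nearly all actives have a fitted effect of over 60% in size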
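Cells stably selected in G418 were plated at 2000/well, grown 16-24 hr, then given compounds in DMSO with the PDE inhibitor […] (300 uM solution added) for 30 min at 37C; cAMP was read by HTRF.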
Akt phos inh: Akt phosphorylation inhibition | Neuro2A IGF-stimulated pAkt S473 HTRF, 20 min; active compounds read low | activity change, % for hits at 50 µM | 0.32% of 360,000 active; in the data active = activity change below about -80%; inconclusive = mostly about -51% to -80%; note: % is set by controls: 0 for no effect and ±100 for the full control effect
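Single-point screen (50 µM final compound) in Neuro2A cells stimulated 20 min with 6 nM IGF at 37 deg C. After lysis, Ser473-phosphorylated Akt read by HTRF (ex 330 nm, em 615/665 nm) as the 665/615 ratio.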
gsp antag: antagonizes gsp, the McCune-Albright syndrome mutation. gsp-mutant cells, cAMP HTRF, 30 min. Potency, µM (doses to about 76.9 µM), for the others: at the highest dose activity change, negative = inhibition, hits mostly inhibitors. 0.4% of 340,000 active. AID 624288; calls by dose curve; cell line not stated here;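 note: intracellular cAMP measured with PDE inhibitor Ro 20-1724 present during compound exposure; potency is the fitted concentration of half-maximal effect; % is set by controls: 0 for no effect and ±100 for the full control effect; nearly all actives have a fitted effect of over 65% in size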
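HTRF cAMP measurement after 30 min RT detection following 30 min, 37C compound treatment alongside […] (added as 300 uM solution) in G418-selected cells seeded at 2000/well and grown 16–24 h.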
RXFP1 ag: activates the human relaxin receptor RXFP1; Q9HBX9; HEK293T-RXFP1 cAMP TR-FRET, 30 min; response scale: percent of porcine relaxin response, buffer zero; AID 2676; 0.3% of 370,000 active; Potency, µM (series often up to 57.5 µM), without a hit: at the highest dose activation, most hits filed as activators; active = well fitted activation curve with a large enough effect; inconclusive = small, poorly fitted or top-dose-only effect; note: potency is the fitted concentration of half-maximal effect; % is set by controls: 0 for no effect and ±100 for the full control effect; nearly all actives have a fitted effect of over 60% in size
Target sequence (Q9HBX9 whole entry, looked up): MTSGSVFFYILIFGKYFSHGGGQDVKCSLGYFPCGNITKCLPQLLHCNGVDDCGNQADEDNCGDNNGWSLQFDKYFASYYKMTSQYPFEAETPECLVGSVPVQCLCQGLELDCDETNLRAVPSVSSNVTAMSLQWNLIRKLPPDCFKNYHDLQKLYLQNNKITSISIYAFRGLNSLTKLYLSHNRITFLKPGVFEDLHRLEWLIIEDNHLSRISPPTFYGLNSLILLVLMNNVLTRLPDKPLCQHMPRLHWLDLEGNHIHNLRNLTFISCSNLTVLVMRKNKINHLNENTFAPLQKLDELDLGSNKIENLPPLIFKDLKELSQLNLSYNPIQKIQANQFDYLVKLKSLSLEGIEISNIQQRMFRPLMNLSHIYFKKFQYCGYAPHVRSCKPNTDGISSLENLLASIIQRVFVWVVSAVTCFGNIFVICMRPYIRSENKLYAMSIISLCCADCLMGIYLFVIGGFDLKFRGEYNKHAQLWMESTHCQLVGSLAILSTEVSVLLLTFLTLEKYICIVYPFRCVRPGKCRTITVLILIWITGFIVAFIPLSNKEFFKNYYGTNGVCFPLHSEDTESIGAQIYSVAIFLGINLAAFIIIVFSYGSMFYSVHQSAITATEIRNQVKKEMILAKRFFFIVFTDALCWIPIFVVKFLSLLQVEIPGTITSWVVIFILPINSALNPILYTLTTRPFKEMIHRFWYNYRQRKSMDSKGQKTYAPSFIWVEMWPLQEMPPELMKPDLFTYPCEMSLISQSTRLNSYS
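Agonist response is measured as cAMP accumulation in an RXFP1-transfected HEK293T line under PDE4 inhibition. Values are scaled between buffer-only and 29 nM porcine relaxin, and EC50s come from standard Hill equation fits.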
RXFP1 antag: blocks the human relaxin receptor RXFP1 | activity change, negative = inhibition, % at 57.5 µM | 0.59% of 350,000 active | AID 1259400 | HEK293-RXFP1, relaxin-stimulated cAMP HTRF, 30 min; active compounds read low;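 active = activity change of -60% or lower, but not beyond a set lower limit; inconclusive = change between -60% and -40%, or beyond the set limit; inactive = change above -40%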; note: % is set by controls: 0 for no effect and ±100 for the full control effect
* hit, by the source's call; [ ] = dose if it differs, or a comment. Rows were chosen to be rich in hits. Some 1.2% of all compounds tested hit in one or more screens of this group.

`Cc1ccc2nc(C)c(C(=O)N/N=C/c3ccc(C(=O)O)cc3)cc2c1` gave gsp ag 1%, Akt phos inh inactive, gsp antag 0%, RXFP1 ag -2% and RXFP1 antag -62*.
For N#CC1=C(N)SC(N)=C(C#N)C1c1cccc(Oc2ccccc2)c1 the results were gsp ag 25%, Akt phos inh inactive, gsp antag 28µM*, RXFP1 ag 3% and RXFP1 antag -4.
`CCCc1cc(-c2[nH]ncc2-c2ccc(C(=O)OCC)o2)c(O)cc1O` gave gsp ag -48%, Akt phos inh inactive, gsp antag -26%, RXFP1 ag 4% and RXFP1 antag -33.
For CCOC(=O)c1cnn(-c2cc(C)c3ccccc3n2)c1N the results were gsp ag 0%, Akt phos inh -133%*, gsp antag -7%, RXFP1 ag 3% and RXFP1 antag inconclusive.
`COc1cccc(C(=O)C2CCCN(C(=O)CCc3scnc3C)C2)c1` (configuration not stated) gave gsp ag 12%[15.4 µM], Akt phos inh inactive, gsp antag -7%, RXFP1 ag -1% and RXFP1 antag -1.
Screening CS(=O)(=O)Nc1ccccc1C(=O)NC1CC2CCC1C2 (configuration not stated) returned gsp ag -6%, Akt phos inh inactive, gsp antag -8%, RXFP1 ag 1% and RXFP1 antag 5.
Screening COc1ccc(OC)c(-c2nc(C(=O)NCC3CCCO3)cc3c2[nH]c2ccccc23)c1 (configuration not stated) returned Akt phos inh inactive, gsp antag inconclusive and RXFP1 ag 0%.
CCOc1ccc(NC(=O)c2cc3c(n(-c4ccc(OC)cc4)c2=O)CC(C)(C)CC3=O)cc1 was read as RXFP1 ag 7% and RXFP1 antag -12.
Screening O=C(CN1C(=O)c2ccccc2C1=O)Nc1ccc(S(=O)(=O)N2CCOCC2)cc1 returned gsp ag -8%, Akt phos inh inactive, gsp antag -1%, RXFP1 ag 2% and RXFP1 antag -82*.
`Cc1nn(-c2ccc(F)cc2)c(Cl)c1/C=C(\CC(=O)O)c1nc2ccccc2s1` gave gsp ag 26%, Akt phos inh inactive, gsp antag 40µM*, RXFP1 ag 0% and RXFP1 antag 4.
Cc1onc(-c2ccccc2)c1C(=O)Cl was read as RXFP1 antag -5.
O=C(O)c1ccccc1NC(=O)c1ccccc1Nc1ccccc1 was read as gsp ag -8%, Akt phos inh inactive, gsp antag 32µM*, RXFP1 ag 0% and RXFP1 antag -14.
`O=C/C=C/c1c(-c2ccccc2)cc2oc3ccccc3cc1-2` gave gsp ag 16%, Akt phos inh inactive, gsp antag -7%, RXFP1 ag 2% and RXFP1 antag -91*.
Screening O=C(COCCOCCOCC(=O)Nc1c(I)cc(I)c(C(=O)O)c1I)Nc1c(I)cc(I)c(C(=O)O)c1I returned RXFP1 antag -6.
Screening CCOc1cccc(CC(=O)NCc2ccc3c(c2)CCN3C(=O)c2cccc(C)c2)c1OCC returned RXFP1 ag 0%.
For CC12CCC(C/C1=N\OC(=O)c1ccc(F)cc1)C2(C)C (configuration not stated) the results were gsp ag -20%, Akt phos inh -96%*, gsp antag 15%, RXFP1 ag 2% and RXFP1 antag -24.
`O=S(=O)(c1ccc(Cl)cc1)N1CCC(N2CCCCCC2)CC1` gave gsp ag inconclusive, Akt phos inh -119%*, gsp antag 5%, RXFP1 ag -2% and RXFP1 antag -2.
`CCC(C(=O)Nc1ccsc1C(=O)OC)c1ccccc1` (configuration not stated) gave gsp ag 2%[15.4 µM], Akt phos inh inactive, gsp antag inconclusive, RXFP1 ag 0% and RXFP1 antag -63*.
Cc1ccc(-c2nnc(N3CCN(c4ccccn4)CC3)c3ccccc23)cc1 was read as gsp ag -10%[15.4 µM], Akt phos inh inactive, gsp antag 40µM*, RXFP1 ag 0% and RXFP1 antag inconclusive.
Screening COc1ccc(CN2C(=O)c3cccnc3C2=O)cc1S(=O)(=O)N1CC(C)Oc2ccccc21 (configuration not stated) returned gsp ag inconclusive, Akt phos inh inactive, gsp antag 12%, RXFP1 ag inconclusive and RXFP1 antag 3.
Screening O=C(C1=C(O)C(=O)N(CCCN2CCOCC2)C1c1ccc(Cl)cc1)c1cc2ccccc2o1 (configuration not stated) returned gsp ag 11µM*, Akt phos inh inactive, gsp antag 20%, RXFP1 ag 0% and RXFP1 antag 11.
Screening COc1ccc(CCNc2nc(-c3ccncc3)cs2)cc1OC returned gsp ag -2%, Akt phos inh inactive, gsp antag -15%, RXFP1 ag 1% and RXFP1 antag 5.
`Cc1cc(N2CCOCC2)nc(-c2ccccc2O)n1` gave gsp ag 8%, Akt phos inh inactive, gsp antag -4%, RXFP1 ag -2% and RXFP1 antag -10.
Screening C=C(C)Cn1c(CCNC(=O)CCC)nc2ccccc21 returned gsp ag -6%, Akt phos inh -104%*, gsp antag -1%, RXFP1 ag 2% and RXFP1 antag -5.
For c1ccc2c(c1)CCN(c1ncnc3c1[nH]c1ccccc13)C2 the results were gsp ag 6%, Akt phos inh inactive, gsp antag inconclusive, RXFP1 ag 2% and RXFP1 antag -19.
Screening COC(=O)CCC(NC(=O)c1cc(C)oc1C)C(=O)OC (configuration not stated) returned gsp ag -2%, Akt phos inh -105%*, gsp antag 4%, RXFP1 ag 0% and RXFP1 antag -5.
For COC(=O)c1ccc(O)cc1 the results were gsp ag -9%[15.4 µM], Akt phos inh inactive, gsp antag 6%, RXFP1 ag 6% and RXFP1 antag 2.
Cc1ccc(C(=O)Nc2cccc(C(F)(F)F)c2)cc1NC(=O)c1csc(-c2ccncc2)n1 was read as gsp ag 13%, Akt phos inh inactive, gsp antag -20%, RXFP1 ag 4% and RXFP1 antag 10.
Screening Cc1cccc(-c2ccc3ncnc(N(C)Cc4ccco4)c3c2)c1 returned RXFP1 ag 2%.
`Fc1ccccc1-c1n[nH]c(=S)n1/N=C/c1c[nH]c2ccccc12` gave gsp ag -8%[15.4 µM], Akt phos inh inactive, gsp antag -9%, RXFP1 ag 1% and RXFP1 antag -109*.
For Cc1ccc(CNC(=O)C2CCN(S(=O)(=O)c3c(C)noc3/C=C/N(C)C)CC2)cc1 the results were gsp ag -20%, Akt phos inh inactive, gsp antag -8%, RXFP1 ag 0% and RXFP1 antag -64*.
O=C(Cn1nc(Cc2cccnc2)c2ccccc2c1=O)Nc1cccc(C(F)(F)F)c1 was read as RXFP1 ag 8% and RXFP1 antag 11.
Screening CCCCc1c(O)nc(SCC(=O)N2CCOCC2)n(-c2ccccc2C)c1=O returned gsp ag -6%, Akt phos inh -113%*, gsp antag -3%, RXFP1 ag 2% and RXFP1 antag 2.
